The values below come from PubChem BioAssay (EPA / NIEHS).

Structures are written as SMILES. The source made the active and inactive calls. The calls were made as follows: active = hit-call score of the fitted dose curve at least 0.9, where 1 is the maximum; inactive = score below 0.9.

Usually AC50 stands for the midpoint of the concentration-response curve, whichever way the signal moves.

The target of experiment [1] is Bile acid receptor (Homo sapiens) (UniProt Q96RI1). Kind of experiment: ATG_IR1_CIS: Attagene CIS-FACTORIAL HepG2 Assay for human Nuclear Receptor Subfamily 1 Group H Member 4 (NR1H4), IR1 submotif (AID 2282946). The following applies: IR1 reporter transcription, actives raise or lower the signal. An outline of the steps: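 Cells (human HepG2) carry transiently transfected cis-promoter reporter transcription units. Compounds are incubated 24 h, total RNA is reverse-transcribed and amplified, and labelled fragments are resolved by capillary electrophoresis. Curves use DMSO as baseline.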

Experiment [2] in a line: ATG_GRE_CIS: Attagene CIS-FACTORIAL HepG2 Assay for human Glucocorticoid Response Elements (GRE) (AID 2282947). Conditions: HepG2 GRE cis-reporter, Attagene multiplex mRNA; actives raise or lower the signal. In short, it runs like this: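 Assay uses human hepatoma HepG2 cells transfected with cis-promoter reporter units, exposed 24 h. mRNA from reporters detected by RT-PCR plus capillary electrophoresis; DMSO serves as negative control and baseline.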

The nature of experiment [3]: ATG_ISRE_CIS: Attagene CIS-FACTORIAL HepG2 Assay for human Interferon Regulatory Factor 1 (IRF1) binding to an Interferon-Stimulated Response Element (ISRE) (AID 2282948). Conditions: HepG2 ISRE cis-reporter (Attagene), mRNA transcription readout; actives raise or lower the signal. An outline of the steps:
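Transiently transfected HepG2 cells carrying cis-element reporter units, dosed 24 hours. Reporter mRNA quantified by RT-PCR, fluorescent primer extension, HpaI digestion and capillary electrophoresis. Bidirectional fitting relative to DMSO.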

The nature of experiment [4]: ATG_M_06_CIS: Attagene CIS-FACTORIAL HepG2 Assay for M06 Transcription Factor (Internal Marker) (AID 2282950). Conditions: HepG2 Attagene CIS-FACTORIAL M06 internal marker reporter; actives raise or lower the signal. An outline of the steps: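 Internal background marker within multiplexed cis-reporter HepG2 system. Cells transiently transfected, dosed 24 h; reporter mRNA measured by RT-PCR, HpaI digestion and capillary electrophoresis. Bidirectional fit relative to DMSO.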

Experiment [5] has as its target Hypoxia-inducible factor 1-alpha (Homo sapiens) (UniProt Q16665). Kind of experiment: ATG_HIF1a_CIS: Attagene CIS-FACTORIAL HepG2 Assay for human Hypoxia Inducible Factor 1 (HIF1A) (AID 2282951). Conditions: HepG2 Attagene cis-factorial HIF1a reporter transcription; actives raise or lower the signal. In short, it runs like this: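 HepG2, transient cis-reporter library, 24 h dosing. RNA → RT (oligo dT) → PCR → 6-FAM primer extension → HpaI → CE. Bidirectional curve fit vs DMSO.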

The target of experiment [6] is Hepatocyte nuclear factor 6 (Homo sapiens) (UniProt Q9UBC0). Kind of experiment: ATG_HNF6_CIS: Attagene CIS-FACTORIAL HepG2 Assay for human Hepatocyte Nuclear Factor 6 (HNF6) (AID 2282952). Conditions: HepG2 Attagene cis-factorial HNF6 reporter transcription; actives raise or lower the signal. An outline of the steps:
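HepG2 cells transiently transfected with cis-element-driven multiplexed reporter units measuring endogenous transcription factor activity. After 24 h exposure, reporter mRNA quantified by RT-PCR, FAM-labelled fragments and capillary electrophoresis; bidirectional fitting versus DMSO.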

In experiment [7] the target is Heat shock factor protein 1 (Homo sapiens) (UniProt Q00613). In words: ATG_HSE_CIS: Attagene CIS-FACTORIAL HepG2 Assay for human Heat Shock Transcription Factor 1 (HSE) (AID 2282953). The following applies: HepG2 HSE cis-reporter, Attagene RNA transcription; actives raise or lower the signal. In short, it runs like this: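 HepG2 cells transfected with cis-promoter reporter units sensing endogenous transcription factor activity; reporter mRNA quantified 24 h post-dose by RT-PCR and capillary electrophoresis of 6-FAM-labelled products. Bidirectional fitting against DMSO.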

Experiment [8] can be described thus: ATG_MRE_CIS: Attagene CIS-FACTORIAL HepG2 Assay for human Metal Responsive Element (MRE) (AID 2282954). Conditions: HepG2 MRE cis-reporter transcription, Attagene multiplex; actives raise or lower the signal. An outline of the steps: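 After a 24 h chemical exposure, transiently transfected HepG2 cells yield RNA whose reporter sequences are amplified, FAM-labelled and sized by capillary electrophoresis. Curves are fitted bidirectionally relative to DMSO.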

Experiment [9] in a line: ATG_PBREM_CIS: Attagene CIS-FACTORIAL HepG2 Assay for human Phenobarbital-responsive Enhancer Module (PBREM) (AID 2282955). The following applies: HepG2 PBREM cis-reporter, Attagene multiplexed transcription; actives raise or lower the signal. In short, it runs like this:
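HepG2, transient MRTU transfection, 24 h dosing; RNA → oligo(dT) RT → PCR → 6-FAM extension → HpaI → CE. Bidirectional fit vs DMSO.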

For experiment [10], the target named is Paired box protein Pax-6 (Homo sapiens) (UniProt P26367). Kind of experiment: ATG_Pax6_CIS: Attagene CIS-FACTORIAL HepG2 Assay for human Paired Box 6 (PAX6) (AID 2282956). The following applies: HepG2 CIS-FACTORIAL PAX6 reporter transcription, RNA readout; actives raise or lower the signal. In short, it runs like this: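 HepG2 cells transiently transfected with cis-promoter-driven multiplexed reporter units sensing endogenous transcription factor activity; 24 h chemical exposure. Reporter mRNA quantified by RT-PCR, 6-FAM labelling, HpaI digestion and capillary electrophoresis; bidirectional fit versus DMSO baseline.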

Experiment [11] can be described thus: ATG_PXRE_CIS: Attagene CIS-FACTORIAL HepG2 Assay for human Pregnane X Receptor Element (PXRE) (AID 2282957). The following applies: HepG2 Attagene CIS-FACTORIAL PXRE reporter, mRNA; actives raise or lower the signal. In short, it runs like this: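 HepG2 cells transiently transfected with cis-element-driven multiplexed reporter units; after 24 h chemical exposure, reporter mRNA measured by RT-PCR, 6-FAM labelling, HpaI digestion and capillary electrophoresis. Bidirectional fitting relative to DMSO.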

Experiment [12] is described as follows: ATG_PPRE_CIS: Attagene CIS-FACTORIAL HepG2 Assay for human Peroxisome Proliferator-activated Response Element (PPRE) (AID 2282958). Conditions: HepG2 PPRE cis-element reporter, Attagene transcription factor profiling; actives raise or lower the signal. In short, it runs like this:
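Transcript-level reporter induction in transfected HepG2 cells after 24 h chemical exposure, quantified by fluorescence from RT-PCR products separated by capillary electrophoresis.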

Experiment [13] is described as follows: ATG_RORE_CIS: Attagene CIS-FACTORIAL HepG2 Assay for human RAR-related Orphan Receptor Element (RORE) (AID 2282959). The following applies: HepG2 Attagene cis-factorial RORE reporter, mRNA; actives raise or lower the signal. In short, it runs like this: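 Multiplexed reporter assay measuring mRNA induction from a cis promoter element in transiently transfected HepG2 cells after 24 h treatment. Detection via RT-PCR and capillary electrophoresis fluorescence; DMSO serves as baseline.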

Experiment [14] in a line: ATG_Sox_CIS: Attagene CIS-FACTORIAL HepG2 Assay for human SRY-box transcription factor (SOX) (AID 2282960). The following applies: HepG2 Attagene cis-factorial SOX reporter, mRNA; actives raise or lower the signal. In short, it runs like this:
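Cells were transfected with reporter constructs under cis-regulatory promoters, then exposed to chemicals for 24 h. Reporter transcripts were quantified by fluorescence after RT-PCR and capillary electrophoresis; activity was fitted in both directions against DMSO.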

The target in experiment [15] is Transcription factor Sp1 (Homo sapiens) (UniProt P08047). In words: ATG_Sp1_CIS: Attagene CIS-FACTORIAL HepG2 Assay for human Specificity Protein 1 (Sp1) (AID 2282961). Conditions: HepG2 Sp1 cis-reporter transcription, actives raise or lower the signal. In short, it runs like this:
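Measures mRNA induction of an Sp1-linked reporter in HepG2 cells 24 h post-dosing. Multiplexed reporters read by RT-PCR and capillary electrophoresis; DMSO serves as negative control and baseline.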

The nature of experiment [16]: ATG_SREBP_CIS: Attagene CIS-FACTORIAL HepG2 Assay for human Sterol Regulatory Element Binding (SREBP) (AID 2282962). The following applies: HepG2 Attagene cis-factorial SREBP reporter, mRNA; actives raise or lower the signal. An outline of the steps: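 HepG2 cells transiently transfected with multiplexed cis-promoter reporter units sensing endogenous transcription factors; reporter mRNA measured 24 h after dosing by RT-PCR, 6-FAM labeling, HpaI digestion and capillary electrophoresis. Bidirectional fit versus DMSO.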

The target of experiment [17] is Signal transducer and activator of transcription 3 (Homo sapiens) (UniProt P40763). Kind of experiment: ATG_STAT3_CIS: Attagene CIS-FACTORIAL HepG2 Assay for human Signal Transducer and Activator of Transcription 3 (STAT3) (AID 2282963). Conditions: HepG2, Attagene cis-factorial STAT3 reporter transcription; actives raise or lower the signal. In short, it runs like this:
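After a 24 h compound incubation, total RNA from MRTU-transfected HepG2 cells was converted to cDNA and reporter sequences PCR-amplified, labelled and profiled by capillary electrophoresis. Gain and loss of signal were referenced to DMSO.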

Experiment [18] is described as follows: ATG_TA_CIS: Attagene CIS-FACTORIAL HepG2 Assay for human TA Basal Promoter (AID 2282964). The following applies: HepG2 Attagene CIS-factorial TA basal promoter reporter; actives raise or lower the signal. An outline of the steps: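 HepG2 cells transiently transfected with multiple reporter units under cis promoter elements, reporting endogenous transcription factor activity; this endpoint tracks the TA basal promoter as background control. Reporter mRNA after 24 h dosing measured by RT-PCR/capillary electrophoresis; bidirectional fits versus DMSO.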

Experiment [19] in a line: ATG_GLI_CIS: Attagene CIS-FACTORIAL HepG2 Assay for human Zinc Finger Protein GLI1 (AID 2282945). The following applies: HepG2, Attagene cis-factorial reporter mRNA, GLI element; actives raise or lower the signal. In short, it runs like this:
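Bidirectional curve fits relative to DMSO, using reporter mRNA levels from RT-PCR plus capillary electrophoresis. Cells were HepG2 transiently carrying cis-regulated reporter constructs, harvested 24 h after dosing.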

Experiment [20] can be described thus: ATG_M_32_CIS: Attagene CIS-FACTORIAL HepG2 Assay for M32 Transcription Factor (Internal Marker) (AID 2282949).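 Also: background control marker of the multiplexed CIS panel rather than a real target.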 Conditions: HepG2 Attagene cis-factorial M32 reporter, mRNA; actives raise or lower the signal. An outline of the steps: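 Internal background marker read-out: RT-PCR/capillary electrophoresis fluorescence of reporter transcripts from transiently transfected HepG2 cells after 24 h chemical exposure. Activity fitted bidirectionally relative to DMSO negative control.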

Sequence of Paired box protein Pax-6 (Homo sapiens) (P26367 whole entry, looked up): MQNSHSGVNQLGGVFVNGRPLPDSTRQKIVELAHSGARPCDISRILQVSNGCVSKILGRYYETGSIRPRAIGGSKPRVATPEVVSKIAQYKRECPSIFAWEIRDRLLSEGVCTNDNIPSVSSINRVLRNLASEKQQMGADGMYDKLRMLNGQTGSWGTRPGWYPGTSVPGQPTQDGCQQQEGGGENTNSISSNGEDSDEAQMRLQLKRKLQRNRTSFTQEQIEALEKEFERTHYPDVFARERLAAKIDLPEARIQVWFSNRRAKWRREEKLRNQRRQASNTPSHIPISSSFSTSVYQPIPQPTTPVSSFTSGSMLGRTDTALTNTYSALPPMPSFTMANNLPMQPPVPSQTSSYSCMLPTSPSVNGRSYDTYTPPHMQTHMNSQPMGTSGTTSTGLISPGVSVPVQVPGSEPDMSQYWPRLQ
Sequence of Heat shock factor protein 1 (Homo sapiens) (Q00613 whole entry, looked up): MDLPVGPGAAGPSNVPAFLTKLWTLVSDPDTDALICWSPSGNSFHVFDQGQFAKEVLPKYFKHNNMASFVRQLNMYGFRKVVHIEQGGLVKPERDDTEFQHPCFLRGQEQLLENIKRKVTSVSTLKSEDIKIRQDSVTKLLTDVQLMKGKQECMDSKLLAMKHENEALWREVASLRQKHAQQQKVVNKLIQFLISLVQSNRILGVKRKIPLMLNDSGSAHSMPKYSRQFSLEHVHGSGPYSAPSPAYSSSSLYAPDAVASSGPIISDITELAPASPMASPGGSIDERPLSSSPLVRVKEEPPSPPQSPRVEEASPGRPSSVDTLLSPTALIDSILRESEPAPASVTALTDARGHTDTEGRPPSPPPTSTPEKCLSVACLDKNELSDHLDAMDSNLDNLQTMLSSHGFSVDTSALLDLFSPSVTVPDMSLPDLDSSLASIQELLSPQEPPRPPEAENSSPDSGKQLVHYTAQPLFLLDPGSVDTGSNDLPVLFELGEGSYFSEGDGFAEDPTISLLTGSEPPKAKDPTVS
Sequence of Transcription factor Sp1 (Homo sapiens) (P08047 whole entry, looked up): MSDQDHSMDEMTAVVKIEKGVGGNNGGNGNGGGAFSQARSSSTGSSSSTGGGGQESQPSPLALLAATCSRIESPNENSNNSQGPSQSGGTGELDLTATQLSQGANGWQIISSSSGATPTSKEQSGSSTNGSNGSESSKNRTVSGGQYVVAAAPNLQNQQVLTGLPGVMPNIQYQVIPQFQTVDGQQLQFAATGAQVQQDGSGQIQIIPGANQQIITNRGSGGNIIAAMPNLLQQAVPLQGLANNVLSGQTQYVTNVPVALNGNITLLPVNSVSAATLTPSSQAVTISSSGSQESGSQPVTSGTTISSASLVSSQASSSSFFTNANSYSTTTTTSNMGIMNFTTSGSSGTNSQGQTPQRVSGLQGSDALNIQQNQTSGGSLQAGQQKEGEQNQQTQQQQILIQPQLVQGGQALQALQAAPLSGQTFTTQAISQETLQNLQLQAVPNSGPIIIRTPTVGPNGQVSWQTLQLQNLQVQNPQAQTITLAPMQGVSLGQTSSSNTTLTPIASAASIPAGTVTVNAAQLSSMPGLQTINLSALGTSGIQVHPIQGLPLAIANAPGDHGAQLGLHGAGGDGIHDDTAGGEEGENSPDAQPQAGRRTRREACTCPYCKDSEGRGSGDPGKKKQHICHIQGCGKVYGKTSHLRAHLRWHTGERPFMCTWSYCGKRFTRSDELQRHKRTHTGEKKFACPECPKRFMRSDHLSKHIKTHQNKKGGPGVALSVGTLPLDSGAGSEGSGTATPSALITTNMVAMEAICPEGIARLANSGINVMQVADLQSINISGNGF
Sequence of Signal transducer and activator of transcription 3 (Homo sapiens) (P40763 whole entry, looked up): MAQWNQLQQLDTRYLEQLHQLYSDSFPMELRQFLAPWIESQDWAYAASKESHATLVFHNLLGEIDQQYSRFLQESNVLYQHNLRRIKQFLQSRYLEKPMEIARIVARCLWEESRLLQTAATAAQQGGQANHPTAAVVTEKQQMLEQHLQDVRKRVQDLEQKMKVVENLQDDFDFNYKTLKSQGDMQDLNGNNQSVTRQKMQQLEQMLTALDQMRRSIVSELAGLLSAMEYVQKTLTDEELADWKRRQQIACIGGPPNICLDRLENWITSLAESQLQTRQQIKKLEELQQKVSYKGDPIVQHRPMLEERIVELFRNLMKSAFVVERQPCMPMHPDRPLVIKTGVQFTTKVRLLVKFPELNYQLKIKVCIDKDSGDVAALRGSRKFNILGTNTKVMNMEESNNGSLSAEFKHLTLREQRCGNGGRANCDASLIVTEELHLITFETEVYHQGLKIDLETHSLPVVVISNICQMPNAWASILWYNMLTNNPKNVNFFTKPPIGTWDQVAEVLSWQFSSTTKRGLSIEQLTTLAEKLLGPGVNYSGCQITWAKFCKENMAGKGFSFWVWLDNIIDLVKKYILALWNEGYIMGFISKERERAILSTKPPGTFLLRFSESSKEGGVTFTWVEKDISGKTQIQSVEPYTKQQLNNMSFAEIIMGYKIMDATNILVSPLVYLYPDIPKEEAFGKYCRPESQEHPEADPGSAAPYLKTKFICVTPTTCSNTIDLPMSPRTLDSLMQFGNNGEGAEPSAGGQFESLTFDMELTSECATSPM
Sequence of Hypoxia-inducible factor 1-alpha (Homo sapiens) (Q16665 whole entry, looked up): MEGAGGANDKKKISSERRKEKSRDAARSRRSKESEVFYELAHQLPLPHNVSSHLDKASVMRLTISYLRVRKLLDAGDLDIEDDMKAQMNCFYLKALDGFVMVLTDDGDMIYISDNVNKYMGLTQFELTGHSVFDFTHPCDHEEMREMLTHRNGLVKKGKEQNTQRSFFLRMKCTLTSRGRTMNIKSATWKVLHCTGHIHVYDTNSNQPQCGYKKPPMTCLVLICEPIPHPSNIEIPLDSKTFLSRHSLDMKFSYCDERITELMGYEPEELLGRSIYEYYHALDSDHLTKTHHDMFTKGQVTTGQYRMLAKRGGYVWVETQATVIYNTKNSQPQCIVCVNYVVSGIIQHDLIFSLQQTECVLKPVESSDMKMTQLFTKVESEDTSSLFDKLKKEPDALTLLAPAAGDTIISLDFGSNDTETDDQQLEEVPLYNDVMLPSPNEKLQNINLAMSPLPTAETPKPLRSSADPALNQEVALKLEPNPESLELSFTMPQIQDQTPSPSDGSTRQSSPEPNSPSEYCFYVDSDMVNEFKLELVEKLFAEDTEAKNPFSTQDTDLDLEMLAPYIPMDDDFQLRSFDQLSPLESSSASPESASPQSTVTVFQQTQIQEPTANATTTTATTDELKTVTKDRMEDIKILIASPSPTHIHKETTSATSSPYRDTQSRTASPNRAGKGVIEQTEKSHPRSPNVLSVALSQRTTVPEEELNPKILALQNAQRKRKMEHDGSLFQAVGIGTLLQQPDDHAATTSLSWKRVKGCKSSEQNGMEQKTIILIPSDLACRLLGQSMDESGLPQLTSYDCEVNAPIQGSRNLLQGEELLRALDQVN
Sequence of Hepatocyte nuclear factor 6 (Homo sapiens) (Q9UBC0 whole entry, looked up, the tested form may be a part): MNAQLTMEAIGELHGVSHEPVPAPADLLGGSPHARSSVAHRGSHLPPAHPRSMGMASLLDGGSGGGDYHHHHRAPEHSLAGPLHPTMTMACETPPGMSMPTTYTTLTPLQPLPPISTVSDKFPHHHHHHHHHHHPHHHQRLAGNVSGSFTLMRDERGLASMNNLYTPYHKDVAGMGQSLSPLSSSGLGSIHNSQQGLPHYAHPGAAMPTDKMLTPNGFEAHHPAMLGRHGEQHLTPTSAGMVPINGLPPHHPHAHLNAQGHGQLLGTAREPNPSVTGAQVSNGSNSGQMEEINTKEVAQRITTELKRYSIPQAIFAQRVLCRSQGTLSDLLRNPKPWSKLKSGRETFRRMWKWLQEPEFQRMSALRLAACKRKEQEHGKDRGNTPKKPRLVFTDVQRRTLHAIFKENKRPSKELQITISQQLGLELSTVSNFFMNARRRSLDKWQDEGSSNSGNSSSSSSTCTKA
Sequence of Bile acid receptor (Homo sapiens) (Q96RI1 whole entry, looked up, the tested form may be a part): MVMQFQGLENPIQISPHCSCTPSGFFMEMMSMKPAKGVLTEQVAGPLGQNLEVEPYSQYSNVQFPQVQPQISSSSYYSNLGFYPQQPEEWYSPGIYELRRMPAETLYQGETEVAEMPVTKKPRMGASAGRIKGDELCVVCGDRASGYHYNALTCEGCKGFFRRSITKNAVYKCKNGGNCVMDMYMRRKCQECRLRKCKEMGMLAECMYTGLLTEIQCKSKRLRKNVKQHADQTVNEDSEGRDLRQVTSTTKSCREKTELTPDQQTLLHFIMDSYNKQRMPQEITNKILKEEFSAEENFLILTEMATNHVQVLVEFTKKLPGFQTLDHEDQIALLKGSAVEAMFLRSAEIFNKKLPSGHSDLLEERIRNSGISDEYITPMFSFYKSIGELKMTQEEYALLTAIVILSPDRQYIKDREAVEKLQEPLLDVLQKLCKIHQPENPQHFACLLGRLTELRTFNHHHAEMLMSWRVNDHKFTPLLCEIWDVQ

Consider `Cc1cc(=O)[nH]c(=S)[nH]1`, for which the outcome in experiment [1], in [2], in experiment [3], in experiment [4], in experiment [5] and in [6] was inactive. Also, the compound was called inactive in experiment [7], in experiment [8], in experiment [9], in experiment [10], in [11] and in experiment [12]. Also, the compound was classed as inactive in [13], in [14], in [15], in [16], in [17] and in experiment [18].

Turning to `CCCc1cc(=O)[nH]c(=S)[nH]1`, the compound was called inactive in experiment [19], in [3], in experiment [20], in [4], in [6] and in [7]. Besides, the call in [8], in experiment [9], in experiment [10], in [12], in experiment [13] and in [15] was inactive. In addition, the compound was classed as inactive in [16], in experiment [17] and in experiment [18]. Besides, in experiment [11], the AC50 is 65400 nM (active).

For the compound `COc1cccc2c1C(=O)c1c(O)c3c(c(O)c1C2=O)C[C@@](O)(C(=O)CO)C[C@@H]3O[C@H]1C[C@H](N)[C@H](O)[C@H](C)O1`, the concentration at half-maximal activity (AC50) in [19] is 1250 nM (active); in experiment [2], 942 nM (active); in [3], 1630 nM (active); in experiment [5] it was 1230 nM (active); in experiment [8], 1660 nM (active); in [16], 909 nM (active). Further, the result in experiment [4], in experiment [6], in experiment [7], in experiment [9], in [10] and in experiment [11] was inactive. Moreover, the call in experiment [12], in experiment [13], in [14], in [15], in [17] and in experiment [18] was inactive.

Consider `CN1CCCC1=O`, for which the compound was classed as inactive in [19], in experiment [3], in experiment [20], in experiment [4], in experiment [5] and in experiment [6]. Further, the result in experiment [7], in experiment [8], in experiment [10], in [11], in [13] and in experiment [15] was inactive. The outcome in experiment [16], in [17] and in [18] was inactive.
